In ChEMBL document CHEMBL3988442, “University of Dundee, Small-Polar-MMV Screening Library” (2021) one finds Percent Effect data, which are given here for 55 compounds.

The campaign covered roughly 69,000 compounds. About 420 (0.61%) showed an effect of 50% or more. Shown is part of a subset that was picked to be rich in strong results.

In the assay the target is T1, Histidine--tRNA ligase (Leishmania infantum) (UniProt A4I591).
T1 sequence (whole entry): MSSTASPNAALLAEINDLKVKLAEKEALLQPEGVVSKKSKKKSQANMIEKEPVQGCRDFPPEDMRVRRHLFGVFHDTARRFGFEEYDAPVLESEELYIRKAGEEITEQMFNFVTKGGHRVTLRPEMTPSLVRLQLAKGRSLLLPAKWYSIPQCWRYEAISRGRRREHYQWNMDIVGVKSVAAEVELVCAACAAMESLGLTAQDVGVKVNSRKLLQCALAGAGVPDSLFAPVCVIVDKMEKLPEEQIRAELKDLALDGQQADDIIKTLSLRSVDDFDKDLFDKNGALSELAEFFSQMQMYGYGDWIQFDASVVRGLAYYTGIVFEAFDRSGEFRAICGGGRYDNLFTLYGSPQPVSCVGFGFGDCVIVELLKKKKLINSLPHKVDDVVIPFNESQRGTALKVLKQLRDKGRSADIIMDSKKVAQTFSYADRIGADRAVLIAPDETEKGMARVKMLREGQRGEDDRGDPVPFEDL
Put plainly: Leishmania infantum Histidine tRNA synthetase (LdHisRS). The assay is classed as functional. Set-up: scale not given: in the data most compounds retested in dose-response had high values. Conditions: 30 µM.
Consider `Cc1cccc(Cl)c1NC(=O)Cn1cc(C(=O)O)ccc1=O`, for which the Percent Effect turned out to be 18.3%.
As for `CCn1nc2c(cc1=O)CN(Cc1nc(-c3cccs3)no1)CC2`, the Percent Effect worked out at 25.9%.
As for `O=C([C@H]1COC[C@H]2CN(c3ncc(F)cn3)C[C@H]21)N1CCOCC1`, the figure is 1.71%; as for `O=C([C@H]1COC[C@H]2CN(CC3CC3)C[C@H]21)N1CCOCC1`, 10.3%.
As for `O=C(c1cccnc1)N1C[C@@H]2CC[C@H](C1)N(Cc1ccc(F)cc1Cl)C2`, the figure is 7.2%; as for `Cc1csc(CN2CC[C@H]3C(=O)N(c4cccnc4)CCO[C@H]3C2)n1`, 23.1%.
With `Cc1cc(N2CCN(CC(=O)N(C)C)CC2)nc(-c2ccncc2)n1`, the Percent Effect was found to be 51.4%.
Take `Cc1cccc(CN2C(=O)CC[C@@H]3[C@H]2CCN3Cc2ccc(F)cc2)n1`: the Percent Effect was 20.6%.
In the case of `Cc1csc(N2CCN(C(=O)CCC(=O)c3ccc(C)s3)CC2)n1` it was 50%.
Take `CC(C)c1nnc(N2C[C@@H]3CC[C@H](C2)N(Cc2ccccc2)C3)s1`: the Percent Effect is 59.5%.
For `Cn1cc(NC(=O)N2CCC(c3ccccc3)CC2)ccc1=O`, the Percent Effect turned out to be 102%.
As for `O=C(c1nc2c(s1)CCCN2CC1CC1)N1CCCC1`, the figure is 40%; as for `O=C(c1ccoc1)N1CC[C@H]2OCC[C@@]2(COc2ncccc2F)C1`, 24.5%.
`Cc1nn(C)cc1NC(=O)CC1CCN(CCc2ccccc2)CC1`: the Percent Effect was 5.67%.
On to `COc1ccc(F)c(CN2CC(=O)N(c3ccccc3C)CC2C)c1` (stereo not given), for which the Percent Effect came out at 31.3%.
Take `Cc1nc(CN2CCCC2c2ccsc2)nc2ccccc12` (stereo not given): the Percent Effect was 54%.
Take `Cc1cnc(C(=O)N2C[C@H]3CN(Cc4cccs4)C[C@H]3C2)cn1`: the Percent Effect amounted to -3.19%.
`COc1ccccc1C1(CNc2nnc(C)c(C)c2C#N)CCOCC1`: the Percent Effect worked out at 37%.
As for `O=C(c1cccc(F)c1)N1CC[C@@H]2CN(c3ncccn3)CCO[C@@H]2C1`, the figure is 6%; as for `Cc1nc(CO[C@H]2CN(C(=O)c3cccn3C)[C@@H]3COC[C@H]23)cs1`, -6%; as for `CNC(=O)[C@@H]1CC[C@@H]2[C@@H](CCN2C(=O)N(C)C)O1`, 0%.
In the case of `c1cncc(NCCCNC2CCSC2)c1` (stereo not given) it was 28.6%; in that of `COCc1nc2cc3c(cc2c(=O)o1)OCCCO3`, 15.7%.
As to `Cc1cc(=O)n(C)cc1NC(=O)NCc1cccc(F)c1`, the Percent Effect stood at 107%.
As for `Cn1nc2c(cc1=O)CN(Cc1nc(-c3cccnc3)no1)CC2`, the figure is 10.3%; as for `CC(C)CN1C[C@@H]2OCC(=O)N(c3ccccc3)[C@@H]2C1`, 21.6%; as for `CN(C)S(=O)(=O)N1CC[C@]2(O)CCN(c3nccs3)C[C@@H]2C1`, 20%.
In the case of `Cc1ncc(CN(C)C2CCCN(c3cccnn3)C2)s1` (stereo not given) it was 6.74%; in that of `COCC(=O)N1CCC2(CC1)NC(=O)[C@H]1CN(C(=O)N(C)C)C[C@H]12`, 25.2%; in that of `c1cc(-c2ccc3c(c2)C2(CCNCC2)CC3)ccn1`, 13.8%.
As for `Cc1cccc(CN2C(=O)CC[C@@H]3[C@H]2CCN3Cc2ccc(C)s2)n1`, the figure is 8.03%; as for `c1ccc(-c2noc(CNC3CCCN(c4cccnn4)C3)n2)nc1` (stereo not given), 67.7%.
For the compound `CN(C)C(=O)CN1C[C@@H]2CC[C@H](C1)N(Cc1ccc3nsnc3c1)C2`, the Percent Effect was determined as 11.3%.
As for `CNC(=O)CN1CCO[C@H]2CN(CC3CCOCC3)C[C@H]21`, the Percent Effect is 32%.
In the case of `CC(C)c1nc(CN2CCC(CO)CC2)cs1` it was 13.2%.
For the compound `CNC(=O)CN1CC[C@H]2CN(C(=O)c3ccccc3F)C[C@H]2C1`, the Percent Effect is 16.7%.
As for `CN(C)C(=O)[C@H]1C[C@@H]2CN(c3ncccn3)C[C@H]1O2`, the figure is 22.2%.
In the case of `O=C(NCC1CC1)[C@@H]1CCO[C@@H]2CCN(Cc3ccsc3)C[C@H]21` it was 20%.
Take `CCC[C@@H]1CN(C(=O)c2cc3ccccc3cc2O)C[C@H]1N(C)C`: the Percent Effect turned out to be 77.1%.
Consider `O=C(NCc1ccco1)[C@H]1COC[C@H]2CN(Cc3ccccn3)C[C@H]21`, for which the Percent Effect was 14%.
For `O=C(C1CCOCC1)N1CCO[C@H]2[C@H](Oc3cccnc3)CC[C@@H]21`, the Percent Effect amounted to 9.68%.
As to `N#Cc1cccc(CN2CC[C@@H]3CN(c4ncccn4)CCO[C@@H]3C2)c1`, the Percent Effect worked out at -0.901%.
On to `CC(C)=CCN1C[C@H]2CC[C@@H]1CN(C(=O)Cn1c(C)cc(C)nc1=O)C2`, for which the Percent Effect turned out to be 23.8%.
On to `Cc1ccc(CN2CC[C@H]3[C@H]2CCN3S(C)(=O)=O)s1`, for which the Percent Effect is 20%.
Regarding `Cc1ccccc1NC1CCN(C(=O)CCc2ccco2)CC1`, the Percent Effect is 12.5%.
As for `CCCN(CCc1ccccn1)C(=O)CCc1cnn(C)c1`, the Percent Effect came to 1.21%.
As to `Cc1ncsc1CN1CC[C@H]2OCC[C@@]2(C(=O)NC(C)C)C1`, the Percent Effect was -0.971%.
Take `Cc1cc(CN2CCc3nn(C)c(=O)cc3C2)on1`: the Percent Effect worked out at 103%.
With `O=C(O)[C@]12CCCN(Cc3ccsc3)C[C@H]1CN(c1ncccn1)C2`, the Percent Effect is 10.5%.
On to `Cc1ccc(-n2nc(C)c3c2NC(=O)CC3c2cnc(N)s2)cc1` (stereo not given), for which the Percent Effect worked out at 17.3%.
As for `Cc1ccccc1CN1C[C@@H]2CC[C@H](C1)N(CC1CCC1)C2=O`, the figure is 34.4%; as for `COc1ccc(OC)c(C2CCN(CC(C)(C)N3CCOCC3)C2)c1` (stereo not given), 12.7%.
Take `O=C(c1ccccn1)N1C[C@@H]2CC[C@H](C1)N(C(=O)CCc1ccsc1)C2`: the Percent Effect was 10.4%.
Take `CCCN1C[C@H]2CC[C@@H]1CN(Cc1cccc(O)c1)C2`: the Percent Effect turned out to be 32.9%.
In the case of `CCn1nc2c(cc1=O)CN(Cc1nnc(C3CC3)o1)CC2` it was 22.6%.
